Screens deposited in PubChem by several laboratories.
GIRK2 act – Activates human GIRK2-containing potassium channels; P48051; HEK293 GIRK2/NPY4 cells, thallium flux fluorescence; activation (% efficacy), % for hits at 37.5 µM; 34,000 tested, under 10 active;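 active = primary screen hit, no activity in plain HEK293 cells, and in GIRK2-only cells above 5% efficacy rising with concentration; inactive = the rest, including fluorescent compounds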;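 also: efficacy is normalized control-subtracted fluorescence 15 s after thallium addition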
GluA2 TARP mod – modulators of AMPA receptor GluA2-stargazin complexes; HEK293 GluA2+stargazin, membrane potential dye (FDSS), glutamate EC50; hits were called plate by plate, in both directions; calls only at 30 µM; 40,000 compounds, 3.5% hits;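 active = any of four per-well response measures lying three or more SD from its plate-wide compound average, in either direction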
Of the large screens only hits and unclear results are named; the others gave an inactive call. The entries come from a sample that favours hits as a whole.

O=C(Nc1nnc(-c2cccs2)o1)c1cc(Cl)ccc1Cl	none (no result: GIRK2 act)
CCOC(=O)c1c(NC(=O)CS(=O)(=O)Cc2ccccc2)sc2ccccc12	none
CC(O)CNC(=O)C(=O)Nc1nccs1 (configuration not stated)	none (no result: GIRK2 act)
O=C(CCCS(=O)(=O)c1ccccc1)Nc1nc2ccccc2s1	none
COc1ccc(S(=O)(=O)NCCc2csc(-c3ccc(C(F)(F)F)cc3)n2)cc1F	none (no result: GIRK2 act)
Cc1nn(C2CCS(=O)(=O)C2)c2nc(-c3ccco3)cc(C(=O)NCCc3ccc(F)cc3)c12 (configuration not stated)	GluA2 TARP mod active
O=C(c1ccc(N2C(=O)CCC2=O)cc1)N(CCN1CCOCC1)c1nc2ccccc2s1	none (no result: GIRK2 act)
CC(O)(CNC(=O)C(=O)Nc1ccc(F)cc1F)C1CC1 (configuration not stated)	none
COc1cc(S(=O)(=O)Nc2ccc(-c3cn4cccc(C)c4n3)cc2)c(OC)cc1C	GluA2 TARP mod active (no result: GIRK2 act)
Cc1c(Cl)cccc1S(=O)(=O)NCC(O)c1ccc(C(F)(F)F)cc1 (configuration not stated)	GluA2 TARP mod active
O=C(Cc1cccc2ccccc12)Nc1ccc2scnc2c1	none
CC1Cc2cc(-c3cc(CC(=O)NCc4cc(-c5cccs5)on4)no3)ccc2O1 (configuration not stated)	none
COc1ccc2sc(=NC(C)=O)n(CCSC)c2c1	none (no result: GIRK2 act)
Cc1cc(C(=O)Nc2nc3ccc(S(N)(=O)=O)cc3s2)on1	none
Cn1c(=O)c(C(=O)Nc2ccc(S(N)(=O)=O)cc2)cc2cccnc21	GluA2 TARP mod active
CC(=O)N1CCN(C(=O)c2csc(NS(=O)(=O)c3ccccc3)n2)CC1	none
CC(C)(C)c1ccc(S(=O)(=O)c2cc3cc(F)cc(F)c3oc2=O)cc1	none (no result: GIRK2 act)
COc1ccc(S(=O)(=O)CCCC(=O)Nc2nc(-c3cc([N+](=O)[O-])cs3)cs2)cc1	GluA2 TARP mod active
CCCNC(=O)c1ccc(Cn2c(SCC(=O)NC(C)C)nc3ccccc3c2=O)cc1	none
COc1ccc(S(=O)(=O)CC(=O)Nc2nc(-c3ccc(Br)s3)cs2)cc1	none
COc1ccc(-n2nnc3c(N4CCN(C(=O)c5ccccc5SC)CC4)ncnc32)cc1	GluA2 TARP mod active (no result: GIRK2 act)
CCCNC(=O)c1c(N)n(-c2ccc(C(=O)OC)cc2)c2nc3ccccc3nc12	none
COc1ccc(CNC(=O)/C(C#N)=C/N2CCN(Cc3ccc4c(c3)OCO4)CC2)cc1	GluA2 TARP mod active
Cc1cc(C)c2c(n1)sc1c(=O)n(CC(=O)Nc3ccc(Cl)cc3)cnc12	none
CC(C(=O)Nc1cccc(Br)c1)N1C(=O)c2ccccc2S1(=O)=O (configuration not stated)	GluA2 TARP mod active
CNC(=O)CSc1nc(-c2ccccc2)c(NC(=O)CCc2ccccc2)s1	GluA2 TARP mod active
Cc1nnc(NC(=O)C2CN(C(=O)c3cnccn3)C2)s1	none
CCn1c(SCC(=O)Nc2ccc(OC)c(OC)c2)nc2c(-c3ccc(C)cc3)csc2c1=O	none
Cn1ccc(C(=O)N2CCNC(=O)C2(C)C)n1	none
CC(C)NC(=O)c1ccc2c(=O)n(Cc3ccccc3)c3nnc(SCC(N)=O)n3c2c1	GluA2 TARP mod active
Nc1nc2ccc(OC(F)(F)F)cc2s1	GluA2 TARP mod active
NC(=O)CSc1nc(=O)n(CCO)c2c1CCCC2	none
COc1cccc(CNC(=O)Cn2c(C)nc3c(sc4ccccc43)c2=O)c1	none (no result: GluA2 TARP mod)
Cc1ccc(C)c(N2CCN(C(=O)Cc3c(C)[nH]c(=O)[nH]c3=O)CC2)c1	none
CCOCCn1c(-n2nc(C)cc2C)nc2c1c(=O)n(Cc1cccc(C)c1)c(=O)n2C	GluA2 TARP mod active
COc1ccc(NC(=O)NCCNc2cc(-n3ccnc3C)ncn2)cc1Cl	none
COc1ccc(-c2ccc(=O)n(CCNC(=O)c3ccc(S(=O)(=O)N(C)C)cc3)n2)cc1	none (no result: GIRK2 act)
Cc1cn2c3c(=O)n(CC(N)=O)c(=O)n(C)c3nc2n1-c1ccccc1	none (no result: GIRK2 act)
CCNc1nn(CC(=O)Nc2c(C)cccc2C)c(N)c1-c1nc(-c2ccccc2C)no1	none
C=CCN1C(=O)SC(CC(=O)Nc2ccc(C(=O)OC)cc2)C1=O (configuration not stated)	none
CCn1c(=O)c2c(nc3n(-c4cc(OC)ccc4OC)c(-c4ccccc4)cn23)n(C)c1=O	none
Cc1ccc(S(=O)(=O)NCCn2nc(C)c(Cl)c2C)c(C)c1	GluA2 TARP mod active
COc1cc(NC(=O)CSC2=NC(C)(C)N=C2c2ccc(Cl)cc2)cc(OC)c1	none
COCCn1c(=NC(=O)c2ccno2)sc2cc(F)cc(F)c21	GluA2 TARP mod active
CC(C(=O)Nc1ccc(Br)cc1)N1C(=O)c2ccccc2S1(=O)=O (configuration not stated)	none
CCc1ccc(OCC(=O)NCCC2=CCCCC2)cc1	GluA2 TARP mod active
